PubChem BioAssay
Calls of active or inactive are those of the source.

Assays:
[1] = system: Plasmodium falciparum Sir2 (PF13_0152, Sir2A); assay: pfSir2 binders on small-molecule microarrays, primary screen, biochemical, small-molecule microarray, 635 nm fluorescence (AID 1098); conditions: small-molecule microarray binding, fluorescence 635 nm; higher = more signal;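 note: score merges spot fluorescence intensity with its signal-to-noise ratio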
[2] = small-molecule microarray binders of probe aDKK1, primary screen, biochemical, biotinylated probe, 635/667 nm fluorescence (AID 1099); conditions: higher = more signal;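 note: score merges 667nm spot fluorescence with signal to noise across triplicate slides; reference of the scale not given here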
[3] = small-molecule microarray binders of probe aCHRDL2, primary screen, biochemical, biotinylated probe, 635/667 nm fluorescence (AID 1100); conditions: higher = more signal
[4] = splicing luciferase reporter signal modulators, primary screen, spliceosome inhibition project, cell-based, HEK293, splice +/- reporter (AID 1101); conditions: luminescence, 24 h, higher = more signal, called active from +8 up or from −8 down;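 note: HEK293 cells carrying a splicing-competent luciferase reporter gene; test concentration not given here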
[5] = molecular target: Fibroblast growth factor 10 (Homo sapiens) (UniProt O15520); assay: FGF10 binders on small-molecule microarrays, primary screen, biochemical, small-molecule microarray, 635 nm fluorescence (AID 1102); conditions: FGF10 binding, fluorescence 635 nm, higher = more signal
Fibroblast growth factor 10 (Homo sapiens), sequence (O15520 whole entry, looked up): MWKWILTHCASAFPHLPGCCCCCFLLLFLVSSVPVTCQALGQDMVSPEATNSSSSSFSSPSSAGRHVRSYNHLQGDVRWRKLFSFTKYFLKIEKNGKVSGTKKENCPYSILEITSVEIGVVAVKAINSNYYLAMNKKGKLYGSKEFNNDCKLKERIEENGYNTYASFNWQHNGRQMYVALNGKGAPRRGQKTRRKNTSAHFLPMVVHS

[6] = system: glycogen synthase kinase-3 (GSK3A per assay name; protocol says GSK3B); assay: GSK3 binders on small-molecule microarrays, primary screen, biochemical, small-molecule microarray, 635 nm fluorescence, GSK3A (AID 1103); conditions: small-molecule microarray binding, fluorescence 635 nm; higher = more signal; note: the record names both GSK3A and GSK3B
[7] = molecular target: Epidermal growth factor receptor (Homo sapiens) (UniProt P00533); assay: EGFR binders on small-molecule microarrays, primary screen, biochemical, small-molecule microarray, 635 nm fluorescence (AID 1104); conditions: EGFR binding, higher = more signal;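 note: score merges 667 nm emission intensity with spot signal to noise over triplicate slides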
Epidermal growth factor receptor (Homo sapiens), sequence (P00533 whole entry, looked up): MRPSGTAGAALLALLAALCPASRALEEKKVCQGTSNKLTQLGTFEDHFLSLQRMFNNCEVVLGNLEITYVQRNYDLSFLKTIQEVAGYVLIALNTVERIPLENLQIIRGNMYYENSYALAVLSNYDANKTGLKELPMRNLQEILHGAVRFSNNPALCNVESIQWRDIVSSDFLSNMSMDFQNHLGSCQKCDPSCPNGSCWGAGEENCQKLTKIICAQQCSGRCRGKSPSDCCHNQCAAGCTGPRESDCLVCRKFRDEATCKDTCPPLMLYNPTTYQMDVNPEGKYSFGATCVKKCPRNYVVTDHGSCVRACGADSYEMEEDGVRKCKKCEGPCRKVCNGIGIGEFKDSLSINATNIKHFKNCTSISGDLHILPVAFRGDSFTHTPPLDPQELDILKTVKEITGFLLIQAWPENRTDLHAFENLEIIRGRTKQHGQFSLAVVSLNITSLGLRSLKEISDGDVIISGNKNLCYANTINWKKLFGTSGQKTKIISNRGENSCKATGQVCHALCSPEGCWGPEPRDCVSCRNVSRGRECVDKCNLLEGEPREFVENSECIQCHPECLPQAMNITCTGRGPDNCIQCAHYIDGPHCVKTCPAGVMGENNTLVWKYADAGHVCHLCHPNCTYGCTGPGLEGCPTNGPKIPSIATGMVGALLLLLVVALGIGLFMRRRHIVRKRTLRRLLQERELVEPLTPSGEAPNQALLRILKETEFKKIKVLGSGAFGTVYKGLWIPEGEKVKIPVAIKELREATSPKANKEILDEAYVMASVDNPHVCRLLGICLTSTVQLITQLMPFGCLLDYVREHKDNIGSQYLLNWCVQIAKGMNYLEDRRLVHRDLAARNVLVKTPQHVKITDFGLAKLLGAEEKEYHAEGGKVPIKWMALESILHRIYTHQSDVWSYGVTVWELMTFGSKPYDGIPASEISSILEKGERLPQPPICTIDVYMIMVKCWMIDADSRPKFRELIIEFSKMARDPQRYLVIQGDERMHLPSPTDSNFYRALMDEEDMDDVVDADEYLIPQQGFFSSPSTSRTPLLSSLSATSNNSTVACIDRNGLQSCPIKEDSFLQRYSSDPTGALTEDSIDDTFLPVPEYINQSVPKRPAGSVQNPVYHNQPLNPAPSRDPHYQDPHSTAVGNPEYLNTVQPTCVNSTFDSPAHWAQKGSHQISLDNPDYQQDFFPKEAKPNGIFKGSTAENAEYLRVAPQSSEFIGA

[8] = molecular target: Follistatin-related protein 3 (Homo sapiens) (UniProt O95633); assay: FSTL3 binders on small-molecule microarrays, primary screen, biochemical, small-molecule microarray, 635 nm fluorescence (AID 1105); conditions: FSTL3 binding, higher = more signal;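 note: score merges emission near 667 nm and signal to noise per printed spot across three slides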
Follistatin-related protein 3 (Homo sapiens), sequence (O95633 whole entry, looked up): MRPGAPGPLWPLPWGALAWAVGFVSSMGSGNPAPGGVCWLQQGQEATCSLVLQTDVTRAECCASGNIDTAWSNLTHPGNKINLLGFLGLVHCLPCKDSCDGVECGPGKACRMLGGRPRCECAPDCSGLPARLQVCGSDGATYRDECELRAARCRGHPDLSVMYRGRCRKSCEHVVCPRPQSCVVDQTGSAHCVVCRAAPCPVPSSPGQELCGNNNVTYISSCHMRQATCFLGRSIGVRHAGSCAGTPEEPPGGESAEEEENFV

[9] = molecular target: Dickkopf-related protein 1 (Homo sapiens) (UniProt O94907); assay: DKK1 binders on small-molecule microarrays, primary screen, biochemical, small-molecule microarray, 635 nm fluorescence scan (AID 1106); conditions: DKK1 binding, higher = more signal;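 note: score merges emission near 667 nm with signal to noise over three replicate slides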
Dickkopf-related protein 1 (Homo sapiens), sequence (O94907 whole entry, looked up): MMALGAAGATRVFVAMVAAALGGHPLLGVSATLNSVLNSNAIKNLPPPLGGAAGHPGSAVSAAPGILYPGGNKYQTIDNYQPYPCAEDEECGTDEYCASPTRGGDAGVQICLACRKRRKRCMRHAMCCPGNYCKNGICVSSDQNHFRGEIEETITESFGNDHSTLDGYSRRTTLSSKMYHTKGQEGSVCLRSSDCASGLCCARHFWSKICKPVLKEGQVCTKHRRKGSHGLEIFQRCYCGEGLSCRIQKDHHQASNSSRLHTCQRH

[10] = system: Inhibin beta A chain (activin A); assay: INHBA (activin A) binders on microarrays, primary screen, biochemical, small-molecule microarray, 635 nm fluorescence scan (AID 1107); conditions: small-molecule microarray binding, higher = more signal;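 note: mouse activin A protein probed at 4.33 µg/mL on printed slides; score merges bound-protein fluorescence near 667 nm with spot signal-to-noise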

SMILES | composite z-score [1] | composite z-score [2] | composite z-score [3] | z-score [4] | composite z-score [5] | composite z-score [6] | composite z-score [7] | composite z-score [8] | composite z-score [9] | composite z-score [10]
[N-]=[N+]=Nc1ccccc1[C@H]1OC(c2ccc(OCCCO)cc2)=N[C@@]1(Cc1ccccc1)C(=O)NCc1ccccc1 | 0.427 | 0.243 | 0.712 | -1.72 (inactive) | 0.776 | 1.12 | -0.0565 | 0.643 | 0.865 | 0.774
N#Cc1ccc(NN2C(C(O)c3ccccc3)C=CC3C(=O)N(c4ccccc4)C(=O)C32)cc1 (stereo not given) | 1.3 | 0.313 | 0.557 | 1.3 (inactive) | 0.968 | -0.353 | -0.0382 | 0.441 | -0.257 | 0.658
NC(=O)NCC#Cc1ccc2c(c1)[C@]1(C(=O)N2)[C@H](c2ccc(OCCO)cc2)N2[C@H](c3ccccc3)[C@H](c3ccccc3)OC(=O)[C@H]2[C@@H]1C(=O)N1CCN(c2ncccn2)CC1 | 0.664 | -0.356 | -0.417 | -0.115 (inactive) | 0.621 | 0.0283 | 0.231 | 0.232 | 0.209 | 1.29
Cc1ccc(S[C@]2(C(=O)O)CC(=O)N(Cc3ccccc3C(F)(F)F)[C@@H]2c2ccc(CO)cc2)cc1 | -0.809 | -0.0885 | 1.08 | 0.0922 (inactive) | -0.628 | -0.926 | -1.01 | -0.894 | -1.03 | 1
CC(C)(C)OC(=O)CC[C@@]1(C(=O)N2CCCCC2)N=C(c2ccc(OCCCO)cc2)O[C@@H]1c1ccccc1N=[N+]=[N-] | 1.13 | 0.977 | 0.964 | -0.405 (inactive) | 1.19 | 1.3 | 0.32 | 1.1 | -0.139 | 0.899
O=C(C=C(CC(O)c1cccc(Cl)c1)OCCF)OCCF (stereo not given) | 1.87 | 0.558 | 0.913 | -0.985 (inactive) | -0.357 | -0.571 | -0.737 | -0.863 | -0.735 | 1.31
[N-]=[N+]=NCc1ccccc1[C@H]1OC(c2ccc(OCCCO)cc2)=N[C@@]1(Cc1ccccc1N=[N+]=[N-])C(=O)N1CCCCC1 | 1.31 | 1.11 | 1.06 | 0.532 (inactive) | 1.42 | 1.29 | 0.363 | 1.25 | 0.256 | 1.23
C=CCN1C(=O)[C@@]2(O[C@@H](CCO)[C@H]([Si](C)(C)c3ccc(OC)cc3)[C@H]2C)c2cc(NC(=O)[C@H](C)O)ccc21 | 1.53 | -0.474 | -0.0061 | -2.46 (inactive) | 1.26 | 1.3 | -0.242 | 0.254 | 0.147 | -0.156
C=C(CCCC)/C(=C/C[C@@H](OC(=O)c1ccncc1)c1ccccc1OCCO)c1cc(C(=O)OC)ccc1OC | 0.96 | -0.0551 | -0.133 | -0.322 (inactive) | 0.659 | 0.272 | 0.145 | 0.422 | 0.135 | 0.851
CC(C)CCC[C@@H](C)[C@H]1CC[C@@]2(C)C3=C(CC[C@]12C)[C@@]1(C)CC[C@H](OC(=O)C(C)(C)C)C(C)(C)C1CC3 (stereo not given in full) | -0.0682 | -0.291 | -0.636 | -2.09 (inactive) | 0.897 | 0.465 | 0.837 | 0.619 | 0.683 | -0.312
CCOC(=O)C1=CC[C@@H](c2ccccc2)N(S(=O)(=O)c2ccc(C)cc2)[C@H]1C=C(C)C | 0.625 | 0.367 | 0.688 | -0.925 (inactive) | 1.02 | 0.604 | 1.01 | 1.38 | 0.226 | 1.11
O=C1O[C@H](c2ccccc2)[C@H](c2ccccc2)N2[C@H]1[C@@H](C(=O)N1CCCCCCC1)[C@]1(C(=O)Nc3ccc(C#CCCO)cc31)[C@H]2c1ccc(OCCO)cc1 | 2.14 | 2.78 | 1.42 | -0.302 (inactive) | 1.65 | 1.45 | 1.89 | 1.66 | 2.65 | 1.9
COc1ccc(C(=O)Nc2ccc(CN3C(=O)[C@]4(O[C@H](CCn5cc([C@H](O)c6ccccc6)nn5)[C@@H]([Si](C)(C)c5ccc(OC)cc5)[C@@H]4C)c4ccccc43)cc2)cc1 | 0.789 | 0.294 | 0.824 | -1.41 (inactive) | -0.09 | -0.109 | -0.39 | -0.113 | 0.102 | 1.47
C[N+](C)(C)CCCC[C@@H]1NC(=O)[C@H]2C[C@@H](C(=O)NCCCCCCN)[C@@H](c3cccc(OCCO)c3)N2C1=O | 1.56 | 1.82 | 0.984 | -0.481 (inactive) | 1.17 | 1.33 | 0.717 | 1.28 | 1.27 | 1.63
C=CCNC(=O)[C@H]1[C@@H]2C(=O)O[C@@H](c3ccccc3)[C@@H](c3ccccc3)N2[C@@H](c2ccc(OCCO)cc2)[C@]12C(=O)N(C(=O)OCCOC)c1ccc(C#CC3=CCCCC3)cc12 | 1.39 | 0.0825 | -0.0093 | -1.98 (inactive) | 1.17 | 1.31 | 0.475 | 1.11 | 0.522 | 0.373
C=C(C)[C@@H]1CC=C(C(O)C2C=CC3C(=O)N(C4CCCCC4)C(=O)C3N2Nc2ccc(OC)cc2)CC1 (stereo not given in full) | 1.37 | 0.326 | 0.826 | -0.603 (inactive) | 1.03 | 1.31 | 0.367 | 1.37 | 0.21 | 0.918

SMILES | composite z-score [1] | composite z-score [2] | composite z-score [3] | z-score [4] | composite z-score [5] | composite z-score [6] | composite z-score [7] | composite z-score [8] | composite z-score [9] | composite z-score [10]
COc1ccc(CCNC(=O)[C@@H]2c3ccccc3C(=O)N(Cc3ccccc3)[C@H]2c2ccc(CO)cc2)cc1 | 1.23 | -0.0548 | 0.693 | -0.575 (inactive) | 0.847 | 0.432 | -0.25 | 0.84 | -0.0051 | 0.309
CC(C)=CCCC(C)=CC(O)C1C=CC2C(=O)N(c3ccccc3)C(=O)C2N1Nc1ccc([N+](=O)[O-])cc1 (stereo not given) | 1.29 | -0.0499 | 0.77 | 0.644 (inactive) | 0.74 | 1.34 | 0.0387 | 0.996 | -0.4 | 0.387
C[C@]12C(=O)N(CCCO)[C@@H]3C(=O)N(c4ccc(Cl)cc4)CC=CC31O[C@@H]1/C=C\CCCOC(=O)C12 (stereo not given in full) | 1.83 | -0.275 | 0.62 | 0.158 (inactive) | -0.747 | -1.07 | -0.887 | -0.538 | -1.01 | 0.232
COCCOC(=O)N1C(=O)[C@@]2(c3cc(C#CCNC(N)=O)ccc31)[C@H](C(=O)N1CCCCCCC1)[C@H]1C(=O)O[C@H](c3ccccc3)[C@H](c3ccccc3)N1[C@@H]2c1ccc(OCCO)cc1 | 0.918 | 0.774 | 0.989 | 0.524 (inactive) | 0.544 | 0.211 | 0.588 | 0.762 | 0.0313 | 0.999
O=C1O[C@H](c2ccccc2)[C@H](c2ccccc2)N2[C@H]1[C@@H](C(=O)N1CCN(c3ncccn3)CC1)[C@]1(C(=O)Nc3ccc(C#CCCO)cc31)[C@H]2c1ccc(OCCO)cc1 | 1.66 | 0.115 | 0.536 | -0.0244 (inactive) | 1.11 | 1.28 | 1.12 | 1.48 | 0.949 | 0.463
CCOC(=O)C1=CC[C@@H](c2ccc(N(CC)CC)cc2)N(S(=O)(=O)c2ccc(C)cc2)[C@H]1c1ccc([N+](=O)[O-])cc1 | 0.468 | 0.592 | 1.33 | -1.26 (inactive) | -0.69 | -1.04 | -1.17 | -0.966 | -1.59 | 1.04
CC(C)C(CO)N1C(=O)[C@@H]2[C@H]3C(=O)OCC=C[C@H]3OC23C=CCN(CCN2CCOCC2)C(=O)[C@@H]13 (stereo not given in full) | 1.15 | -0.385 | -0.538 | 0.653 (inactive) | -0.505 | -0.118 | -0.409 | 0.351 | 0.286 | 0.934
C=CCOc1ccc([C@@H]2CC=C(C(=O)OCC)[C@H](c3cccc(Br)c3)N2S(=O)(=O)c2ccc(C)cc2)cc1 | 0.251 | 0.735 | 1.04 | -0.776 (inactive) | 0.248 | -1.11 | -0.0936 | 0.167 | 0.644 | 1.46
O=C1CSC(c2cccc([N+](=O)[O-])c2)N1c1ccccc1 (stereo not given) | -0.125 | 0.136 | -0.342 | 0.187 (inactive) | 0.523 | 0.401 | 0.354 | 0.404 | 0.661 | 0.154
C=C(COC)C(=O)CC[C@H](OC(=O)c1ccccc1-c1ccccc1C(=O)O)c1ccc(CO)o1 | 0.806 | -0.416 | -0.479 | -0.0254 (inactive) | 1.43 | 0.645 | -0.358 | 0.451 | 0.532 | 1.19
COCCOC(=O)N1C(=O)[C@@]2(c3cc(C#CC4(O)CCCCCC4)ccc31)[C@H](C(=O)N1CCN(c3ncccn3)CC1)[C@H]1C(=O)O[C@H](c3ccccc3)[C@H](c3ccccc3)N1[C@@H]2c1ccc(O)cc1 | 1.27 | -0.127 | 0.227 | -0.756 (inactive) | 0.45 | 0.235 | 0.152 | 0.321 | 0.0884 | 0.921
COc1ccc([Si](C)(C)[C@@H]2[C@@H](CC(=O)N3Cc4ccccc4C[C@H]3CO)O[C@]3(C(=O)N(Cc4cccc(N5CCCCC5=O)c4)c4ccccc43)[C@H]2C)cc1 | 0.856 | -0.154 | -0.222 | -1.46 (inactive) | 0.689 | 1.2 | 0.968 | 1.33 | 1.17 | 0.435
COCC(=C=CC[C@@H](O)c1ccccc1OCCO)C[C@@H](O)c1ccccn1 | 0.378 | -0.0661 | -0.0356 | 0.141 (inactive) | 0.457 | 0.207 | -0.0982 | 0.322 | 0.0514 | 0.639
COCCOC(=O)N1C(=O)[C@@]2(c3ccccc31)[C@H](c1ccc(OCCO)cc1)N1[C@H](c3ccccc3)[C@H](c3ccccc3)OC(=O)[C@H]1[C@@H]2C(=O)NC[C@H](O)c1ccccc1 | 1.32 | 0.161 | 0.568 | -0.353 (inactive) | 1.2 | 0.777 | 0.146 | 1.38 | 0.362 | 0.526
COC(=O)[C@@]1(Cc2ccc(F)cc2)[C@@H]2[C@@H](CC(=O)[C@H]2CC(=O)C(=O)N2CCCC2)CN1C(=O)c1ccccc1 | 1.16 | 0.942 | 0.807 | -0.98 (inactive) | 1.11 | 1.3 | -0.121 | 1.02 | -0.0822 | 0.85
CC1C=C(CCCO)C=C(C(=O)OCCS(C)(=O)=O)C(C(=O)OCCS(C)(=O)=O)=CN1Cc1cccc(OC(F)(F)F)c1 (stereo not given) | 1.11 | 0.111 | 0.297 | 1.01 (inactive) | 0.243 | 0.621 | -0.235 | 0.113 | -0.385 | 0.829
